# Measured values: PubChem BioAssay AID651899 (Broad Institute, 2012)
# Results with a measured potency or affinity are listed apart. The source made the active and inactive calls. No rule for the calls is given here.
# Assay: HEK293 cell viability loss – plate reader, cherry-pick, cytotoxicity control, dose response (AID 651899);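 also: cells exposed to compound for 48 hours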
# Settings: series mostly up to 26 µM; activity change, negative = cytotoxicity: at the top concentration
row,SMILES,"activity change, negative = cytotoxicity"
1,O=C(Nc1ccc(Cl)c(-c2nc3ccccc3[nH]2)c1)c1cccnc1,10.5% (inactive)
2,COCC(=O)N1CC[C@@H]2[C@@H](CO)N(C)c3ccc(-c4ccc(F)cc4)cc3[C@@H]21,12.1% (inactive)
3,COc1ccc(-c2ccc3c(c2)C2CC3CCN2)cc1 (stereo unspecified),-17.7% (inactive)
4,CC(CNC(=O)CCCn1ncn2c(cc3occc32)c1=O)c1ccccc1 (stereo unspecified),-20.8% (inactive)
5,CC(=O)c1ccc(C(=O)N2CCCC(Nc3ccc(C(C)C)cc3)C2)s1 (stereo unspecified),8.11% (inactive)
6,O=C(NCc1ccco1)c1ccc(-c2ccc3nccn3c2)cc1,-4.89% (inactive)
7,CCOC(=O)c1ccc2c(c1)nc(SCc1cn3ccsc3n1)n2CC,1.73% (inactive)
8,CC1CCCN(c2ccc(C(=O)Nc3cccnc3)cc2[N+](=O)[O-])C1 (stereo unspecified),-22.5% (inactive)
9,CCc1c(C(=O)NCCc2ccc(OC)c(OC)c2)[nH]c(C)c1C(C)=O,-19.5% (inactive)
10,CCCCN1C(=O)c2ccc(C(=O)Nc3cccnc3)cc2C1=O,-18.1% (inactive)
11,O=C(CSc1nc2ccccc2c(=O)n1-c1ccccc1)N1CCN(CCO)CC1,27.2% (inactive)
12,CC1Cc2nc(SCC(=O)N3CCOCC3)n(-c3ccccc3)c(=O)c2S1 (stereo unspecified),-5.73% (inactive)
13,C[C@@H]1CN([C@@H](C)CO)C(=O)Cc2cc(NC(=O)Cn3cnnn3)ccc2O[C@H]1CN(C)Cc1ccc2c(c1)OCO2,1.85% (inactive)
14,COC(=O)C1CCN(C(c2ccc(OC)c(OC)c2)c2sc3nc(C)nn3c2O)CC1 (stereo unspecified),35.7% (inactive)
15,CCOCCCNC(=O)CSc1nc2nc(C)c(Cc3ccccc3)c(C)n2n1,-19.2% (inactive)
16,CN1c2ccc(-c3cccc(F)c3)cc2[C@H]2[C@H](CCN2C(=O)c2ccncc2)[C@H]1CO,5.32% (inactive)
17,CC(=O)OCC(=O)[C@@]1(OC(C)=O)[C@@H](C)C[C@H]2[C@@H]3C[C@H](F)C4=CC(=O)C=C[C@]4(C)[C@@]3(F)[C@@H](O)C[C@@]21C,11.6% (inactive)
18,Cc1cc(NC(=O)CN(C)S(=O)(=O)c2cnc[nH]2)ccc1Br,-14.2% (inactive)

row,SMILES,"activity change, negative = cytotoxicity"
1,CC(=O)O[C@]1(C(C)=O)CC[C@H]2[C@@H]3C=C(C)C4=CC(=O)CC[C@]4(C)[C@H]3CC[C@@]21C,-26.5% (inactive)
2,COCCN1C(=O)c2ccc(C(=O)Nc3cccnc3)cc2C1=O,23.6% (inactive)
3,Cc1nc2nc(SCC(=O)NCc3ccco3)nn2c(C)c1Cc1c(F)cccc1Cl,10.3% (inactive)
4,O=C(Nc1nccs1)[C@H]1[C@H](CO)[C@H]2Cn3c(ccc(-c4cccnc4)c3=O)[C@H]2N1CC1CCCC1,-6.31% (inactive)
5,Cc1c(NC(=O)c2cc3ccccc3o2)cccc1-n1cnnn1,-12.2% (inactive)
6,CNC(=O)C[C@H]1CC[C@@H]2[C@H](COC[C@@H](O)CN2C(=O)Nc2ccc3c(c2)OCO3)O1,2.39% (inactive)
7,O=C(Nc1ncc2c(n1)CC(c1cccc(Cl)c1)CC2=O)c1ccco1 (stereo unspecified),5.23% (inactive)
8,CSc1ccc(S(=O)(=O)N2CCC(C(=O)Nc3cccnc3)CC2)cc1,-0.874% (inactive)
9,Cc1ccc(Cc2c(C)nc3nc(SCC(=O)NCCCN4CCCCC4)nn3c2C)cc1,20.8% (inactive)
10,C/C=C/c1ccc2c(c1)O[C@@H](CN(C)C(=O)Cc1cccnc1)[C@H](C)CN([C@H](C)CO)S2(=O)=O,7.53% (inactive)
11,CN1c2ccc(-c3cccc(F)c3)cc2[C@@H]2[C@@H](CCN2C(=O)c2ccncc2)[C@H]1CO,16.7% [at 23.5 µM] (inactive)
12,Cc1ccc(-n2ncc3c2CC(C)(C)CC3NC(=O)CCc2cccnc2)cc1 (stereo unspecified),-6.14% (inactive)
13,O=C(O)CSc1ncnc2scc(-c3ccc(Br)cc3)c12,-12.5% (inactive)
14,CC(=O)c1ccc(NC(=O)CN2CCN(c3ccccc3)CC2)cc1,-22.7% (inactive)
15,CC(=O)c1ccc(N2CCN(C(=O)c3ccc4nc[nH]c4c3)CC2)cc1,39% (inactive)
16,CCOC(=O)c1ccc(N2C(=O)c3n[nH]c(C)c3C2c2ccc(OC)c(OC)c2)cc1 (stereo unspecified),-12.5% (inactive)
17,CN(C(=O)CSc1nc2ccccc2c(=O)n1-c1ccccc1Cl)C1CCS(=O)(=O)C1 (stereo unspecified),1.02% (inactive)
18,Nn1c(SC/C=C/c2ccccc2)nnc1-c1cccnc1,-7.17% (inactive)
